# Screens as filed in PubChem BioAssay.
# Autofluor 339 = intrinsic fluorescence of library compounds, ex339/em460 – biochemical, MLSMR library, data from DPM-DC assay, artefact control, profiling panel. AID 709, 2007. actives 5.5% (n = 65,000). fluorescence fold increase at 10 µM. compound autofluorescence, ex339/em460 nm, NADH buffer; stronger effect = higher value; 1 = no-compound wells, NADH background;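 active means at 10 µM, mean starting fluorescence two-fold or more over control wells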;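 further: signal is the first read of a kinetic run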
# Htt clearance = clearance of mutant huntingtin inclusions, primary screen, imaging, HeLa Exon1htt(103Q)mCFP, confocal imaging. aggregate imaging; zero = plate's median compound well. inhibition, % at 1.5 µM. actives 0.42% (n = 47,000). AID 853, 2007;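 active means inhibition of aggregate fluorescence above about 70%, also judged a hit by eye on the cell image, limit read from the data, passing the limit was not always enough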;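 further: cells exposed to compound for three days before fixation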
# M1 agonist = M1 muscarinic receptor agonists, primary screen, CHO-M1 cells, Fluo-4 calcium, agonist mode | Muscarinic acetylcholine receptor M1 | Fluo-4 calcium fluorescence; stronger effect = higher value | B-score at 10 µM | actives 3% (n = 64,000);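 active means fluorescence rise, raw or as B-score row- and column-corrected plate score, outside the 99.7% band of its plate's samples, either direction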
# M1 antag = antagonists of rat M1 muscarinic receptor; actives 3.4% (n = 64,000); Muscarinic acetylcholine receptor M1 (Rattus norvegicus), P08482; B-score at 10 µM; CHO-M1 cells, Fluo-4 calcium, ACh EC80 antagonist mode; stronger effect = lower value;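 active means calcium fluorescence response, raw or row-and-column corrected B-score, differing from the plate sample mean either way at a set confidence level, mostly lower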
# Target sequence (P08482 whole entry, looked up): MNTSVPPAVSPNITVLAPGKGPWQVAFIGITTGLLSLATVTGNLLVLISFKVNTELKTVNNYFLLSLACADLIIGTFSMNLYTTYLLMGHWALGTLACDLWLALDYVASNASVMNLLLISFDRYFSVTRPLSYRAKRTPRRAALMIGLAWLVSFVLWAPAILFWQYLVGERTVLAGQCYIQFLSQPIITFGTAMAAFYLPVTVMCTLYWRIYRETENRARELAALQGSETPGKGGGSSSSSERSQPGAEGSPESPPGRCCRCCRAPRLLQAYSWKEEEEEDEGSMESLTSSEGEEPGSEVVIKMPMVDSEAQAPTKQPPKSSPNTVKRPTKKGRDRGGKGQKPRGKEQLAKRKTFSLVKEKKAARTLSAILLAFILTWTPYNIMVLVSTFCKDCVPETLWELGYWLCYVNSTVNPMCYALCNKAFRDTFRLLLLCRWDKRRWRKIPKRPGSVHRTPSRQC
# Abs 340nm = compound light absorbance at 340 nm, profiling panel, artefact control, biochemical, MLSMR library, data from PS, PMK, MK assays | 65,000 tested, under 10 active | compound absorbance at 340 nm, fold over control | fold change at 10 µM | AID 708, 2007;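 active means at 10 µM dose, initial 340 nm absorbance at least 2 fold that of control wells; inactive means change under 2 fold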;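 further: initial absorbance extrapolated from kinetic A340 decline of NADH oxidation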
# NADH enzymes = inhibitors of PK/LDH coupling enzymes, profiling panel, artefact control, biochemical, MLSMR library. coupled PK/LDH NADH assays, four targets. IC50, µM (doses to about 10 µM), for the others: at the top dose inhibition. actives 0.02% (n = 65,000);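 active means single-dose screening hits from any of four coupled enzyme assays that gave an IC50 when retested across doses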;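 further: the DPM-DC format reads NADH fluorescence rather than 340 nm absorbance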
# M1 antag conf = rat M1 muscarinic receptor antagonists, confirmation, CHO cells, Fluo-4 calcium, duplicate | shares compounds with M1 antag | ACh EC80 antagonism; stronger effect = lower value | calcium response (max-min fluorescence) at 10 µM | actives 43% (n = 1,700) | AID 677, 2007;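 active means calcium response below the same-plate mean of wells given acetylcholine alone at its 80%-effect dose, minus 3 SD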;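 further: raw fluorescence intensity difference in arbitrary instrument units and not normalized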
# mGluR4 antag = human mGluR4 response to M1 antagonist hits, M1 allosteric modulator project, cell-based, antagonist mode, secondary assay 1. AID 678, 2007. CHO-mGluR4 calcium flux, Fluo-4 fluorescence, glutamate EC80; stronger effect = lower value. fluorescence response (max-min) at 10 µM. shares compounds with M1 antag. actives 0.9% (n = 1,700);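 active means fluorescence response below the plate's average for near-maximal glutamate wells, less 3 SD of those wells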;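 further: raw unnormalized fluorescence span taken in the window right after glutamate addition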
# Numbers without * were called inactive; / = no result given. An excerpt weighted towards active compounds, which were near 9.3% of everything screened.
SMILES,Autofluor 339,Htt clearance,M1 agonist,M1 antag,Abs 340nm,NADH enzymes,M1 antag conf,mGluR4 antag
O=C(NCCN1CCN(c2ccccc2)CC1)c1cccn2c(=O)c3cc(Cl)ccc3nc12,1.3,/,-0.08,0.96,1,8%,/,/
Cc1cc(C)cc(-n2cc3c(=O)n(C)c(=O)n(C)c3c2)c1,1.1,/,0.028,-0.11,1,6%,/,/
CCn1c2ccccc2c2nnc(SCC(=O)N3CC(C)OC(C)C3)nc21 (configuration not stated),1.1,53,1,-0.018,1.1,8%,/,/
Cc1nc2ccccc2c(=O)n1/N=C/c1ccc(N(C)C)cc1,1.1,/,3,0.63,1.2,7%,/,/
O=C(O)C1=C(C(=O)N2CCN(C(=O)c3ccco3)CC2)CCCC1,1.1,/,-0.064,-0.15,0.99,2%,/,/
Cc1cc(NC(=O)c2ccc(Cn3nc(C)c(Br)c3C)o2)no1,1.1,-41,-1,-0.062,1,7%,/,/
COc1ccc(-c2noc(CN3CCOCC3)n2)cc1OC,1.1,20,0.12,-0.0071,1,3%,/,/
CN(C)c1ccc(NC(=O)CN2CCN(CC(=O)Nc3ccc(F)cc3)CC2)cc1,1.1,/,-0.73,-4.6*,1,2%,718,263
COc1ccc(NC(=O)NCc2ccccn2)cc1OC,1.1,13,-0.48,-0.29,1,2%,/,/
N#Cc1cn(Cc2ccccc2)c2ccccc12,1.1,/,-0.64,-1.9*,1.1,0%,582,239
COc1cc(Nc2cc(C)nc3ncnn23)cc(OC)c1,1.1,/,1.4,-0.8,1.1,1%,/,/
CC(C)C(=O)Nc1cccc(C(=O)NCc2ccc3c(c2)OCO3)c1,1.1,10,0.38,0.24,1,5%,/,/
COC(=O)c1nn(-c2ccc(Cl)cc2)c(=O)cc1Sc1ccccn1,/,-22,/,/,/,/,/,/
c1ccc(Cn2ncc3c2ncn2nc(-c4ccncc4)nc32)cc1,1,/,-0.81,-0.17,1.1,4%,/,/
Cc1cc(C)c2c(CN3CCN(Cc4ccc5c(c4)OCO5)CC3)cc(=O)oc2c1,1.1,/,-0.2,-10*,0.99,4%,61*,299
Cc1ccc(Cn2ccc(NC(=O)c3c(-c4ccccc4Cl)noc3C)n2)cc1,1.1,/,0.23,-0.83,1.1,1%,/,/
CCOC(=O)CSc1nc(-c2ccncc2)ccc1C#N,1.2,/,1.3,0.71,1.1,2%,/,/
CCCCc1c(O)nc(SCC(=O)NCCc2ccc(OC)c(OC)c2)[nH]c1=O,1,-81,-0.87,0.41,0.98,6%,/,/
Cc1nn(-c2ccccc2)c(Cl)c1/C=C1\N=C(c2ccccc2)OC1=O,/,-88,/,/,/,/,/,/
CC(=O)N1CCc2cc(Br)cc(S(=O)(=O)NCCCN3CCC(C)CC3)c21,1.1,-11,0.28,-3.7*,0.98,8%,638,238
O=C(OCC(=O)N1CCN(C(=O)c2ccco2)CC1)c1ccccc1C(=O)c1ccc(Cl)cc1,0.99,/,-0.1,0.66,1,3%,/,/
Cc1nc(N2CCN(C(=O)c3ccco3)CC2)c2c3c(sc2n1)CCC3,1.1,/,2.4,-3.1*,0.99,4%,493,217
O=C(CCN1CCc2ccccc2C1)Nc1cccc(F)c1,1.1,/,0.67,-1*,1,0%,601,250
CC(C)CNC(=O)CN(C1CCCCC1)S(=O)(=O)c1ccccc1,1.1,36,1.1,-0.0024,1,9%,/,/
O=C(COC(=O)c1ccccc1Oc1ccccc1)NC1CCS(=O)(=O)C1 (configuration not stated),0.98,/,0.053,-1.5*,0.98,2%,617,236
SMILES,Autofluor 339,Htt clearance,M1 agonist,M1 antag,Abs 340nm,NADH enzymes,M1 antag conf,mGluR4 antag
Cc1cc(NC(=O)C2CCC2)n(-c2ccccn2)n1,1.1,/,0.27,0.61,1,5%,/,/
CCSc1nc2cc(OC)c(OC)cc2c(=O)n1CC,1,/,0.25,-3.1*,1.1,2%,566,241
O=C(NCC1CCCO1)c1c(O)c2c([nH]c1=O)CCCC2 (configuration not stated),1.1,/,0.28,-3.6*,0.97,6%,555,245
C=CCN(C1CCCCC1)S(=O)(=O)c1ccc2c(c1)oc(=O)n2C,1.1,-274,0.83,-4.9*,1,8%,567,289
CCOC(=O)Nc1ccc2c(c1)N(C(=O)OC)c1ccccc1CC2,1.1,47,-1,0.12,1.1,1%,/,/
Cc1nc2cc(-c3ccccc3)nn2c(C)c1CCC(=O)NCc1ccco1,/,56,/,/,/,/,/,/
COc1ccc2c(c1)c(C(O)CN1CCN(Cc3ccc4c(c3)OCO4)CC1)c(C)n2C (configuration not stated),1.2,-12,3.8,-1.7,1,6%,/,/
CN1CCN(CCCNC(=O)c2cc3c(=O)n(C)c4ccccc4c3s2)CC1,2.1*,-10,0.05,-2.8*,1.2,6%,434,196
C=C(C)C1CC=C(CN2CCC(C(=O)OCC)CC2)CC1 (configuration not stated),1.1,/,4.2,-3.7*,1.1,12%,422*,238
Cc1cc(C)nc(N2CCN(c3nc(C)cc(C)n3)CC2)n1,0.83,/,-0.26,-7.7*,1,17%,719,217
Cc1cc(C)n(CC2CC(=O)N(c3ccc(Cl)c(Cl)c3)C2=O)n1 (configuration not stated),1,/,-0.5,-2.6*,1,1%,717,222
CCCCC(CCC(=O)Nc1ccccc1C(=O)OCC)C(=O)O (configuration not stated),1.1,44,1.5,-4.3*,0.99,7%,685,251
